# Screen size: about 310,000 compounds; about 1,000 (0.32%) were called active. How the calls were made is not given here. A selection follows. Potency and affinity values are given separately.
# Assay: PhoP regulon inhibitors, Salmonella typhi PhoP promoter GFP reporter, confirmatory (AID 1850);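 further: 0% = induced wells with vehicle and 100% = uninduced wells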
# Details: fluorescence, 4 h, at 50 µM, hits give high values
row,SMILES,inhibition
1,CCn1cc(CN2CCC(n3nccc3NC(=O)C3CCCC3)CC2)c(C)n1,-10.6% (inactive)
2,Brc1ccc(-c2nnc(-c3ccco3)o2)cc1,7.53% (inactive)
3,CCCCc1n(CC(=O)c2ccc(Cl)cc2)c2ccccc2[n+]1C,0.37% (inactive)
4,CN(C)C(=O)Oc1ccc(OCc2n(C)c3ccccc3[n+]2C)cc1,-10.3% (inactive)
5,Cc1nonc1OCCNCc1c(C(=O)N2CCCCCCC2)nc2ccc(Cl)cn12,0.8% (inactive)
6,Cc1ccc(CN2CC(C(=O)Nc3cc(S(C)(=O)=O)ccc3Cl)CC2=O)cc1 (centres undefined),-8.57% (inactive)
7,CC1(C)Cc2cccc(OCC(=O)N3CCN(c4cccc(C(F)(F)F)c4)CC3)c2O1,7.47% (inactive)
8,Cc1cc(C)c(OCCNCc2ccccc2)c(C)c1,-8.25% (inactive)
9,Cc1cc(C)c(OCCCNCc2ccccc2)c(Br)c1,13.8% (inactive)
10,COCCCNCCCCOc1c(Cl)cc(C)cc1Br,1.04% (inactive)
11,Cc1cc(Cl)cc(C)c1OCCNCc1ccccc1,-3.01% (inactive)
12,CCn1c(N2CCN(CC(=O)Nc3cccc(C)c3C)CC2)nc2ccccc21,-2.87% (inactive)
13,Cc1cccc(NC(=O)CCNC(=O)c2ccco2)c1,-1.77% (inactive)
14,CN(C)c1cnn(-c2ccccc2)c(=O)c1Cl,-7.8% (inactive)
15,CC(C)(O)CC[C@H](OC(=O)c1ccccc1)[C@](C)(O)[C@H]1CC[C@@]2(O)C3=CC(=O)[C@@H]4C[C@@H](O)[C@H](O)C[C@]4(C)C3CC[C@]12C (some centres undefined),4.63% (inactive)
16,COc1ccc(C(C)NC(=O)Cc2ccc(Br)cc2)cc1 (centres undefined),3.69% (inactive)
17,CCOc1ccccc1NC(=O)c1cccc(NC(=O)C(C)C)c1,-6.67% (inactive)
18,O=C(O)CCN1C(=O)CC(N2C(=O)/C(=C/c3ccc(Cl)cc3)SC2=S)C1=O (centres undefined),-12.1% (inactive)
19,O=C1CC(N2C(=O)/C(=C/C=C/c3ccccc3)SC2=S)C(=O)N1c1ccccc1 (centres undefined),-6.61% (inactive)
20,Cc1ccc(S(=O)(=O)NNC(=O)c2cnn(-c3ccccc3)c2C(F)(F)F)cc1,-1.38% (inactive)
21,CC(C)(C)C(=O)Nc1ccccc1-c1nc2ccccc2[nH]c1=O,-6.56% (inactive)
22,O=C(COc1ccccc1[N+](=O)[O-])Nc1ccc(N2CCN(C(=O)c3cccs3)CC2)cc1,7.91% (inactive)
23,Cc1cc(C(=O)N/N=C/c2ccc(Br)o2)n[nH]1,-0.33% (inactive)
24,O=C1C2C3C=CC(C3)C2C(=O)N1CCCCCCN1C(=O)C2C3C=CC(C3)C2C1=O (centres undefined),7.17% (inactive)
25,O=C1C=CC(=O)N1Cc1ccccc1,18.2% (inactive)
26,COc1ccc2nc(-c3ccccc3)nc(C3CCCCC3)c2c1,-28.1% (inactive)
27,COc1ccc(Cl)cc1NC(=O)CN(C)C(=O)c1cc2c(s1)CCC(C)C2 (centres undefined),-5.36% (inactive)

row,SMILES,inhibition
1,Cc1c(CN(C)C)c2c(n1Cc1ccccc1)C(=O)c1ccccc1-2,5.65% (inactive)
2,Cc1c(CN(C)C)c2c(n1C)C(=O)c1ccc(Br)cc1-2,-10.7% (inactive)
3,O=C(c1nc2ccccn2c1CNCCn1ccc2ccccc21)N1CCOCC1,-10.1% (inactive)
4,COc1ccccc1-c1ccc2nnc(SCC(=O)N3CCCC3)n2n1,3.68% (inactive)
5,CCn1nc(-c2ccccc2)nc2c(=O)n(C)c(=O)nc1-2,14.7% (inactive)
6,Cn1nc(-c2ccccn2)nc2c(=O)n(C)c(=O)nc1-2,13.1% (inactive)
7,Cc1ccc(-n2c3nc(=O)n(C)c(=O)c-3cc3ccccc32)cc1,8.69% (inactive)
8,Cc1ccccc1-n1c2nc(=O)n(C)c(=O)c-2cc2ccccc21,-5.45% (inactive)
9,Nc1nonc1-n1nnc(C(=O)N/N=C/c2ccc(F)cc2)c1-c1ccc2c(c1)OCO2,3.99% (inactive)
10,CC(C)c1ccc(NC(=O)C2CCN(S(C)(=O)=O)CC2)cc1,9.77% (inactive)
11,O=C(CN1CCN(c2ccccn2)CC1)NC1CCCC1,-2.6% (inactive)
12,CC[C@H]1OC(=O)[C@H](C)[C@@H](O[C@H]2C[C@@](C)(OC)[C@@H](O)[C@H](C)O2)[C@H](C)[C@@H](O[C@@H]2O[C@H](C)C[C@H](N(C)C)[C@H]2O)[C@](C)(O)C[C@@H](C)C(=NOCOCCOC)[C@H](C)[C@@H](O)[C@]1(C)O,-1.81% (inactive)
13,CCOC(=O)CCC(=O)O[C@H]1[C@H](O[C@@H]2[C@@H](C)[C@H](O[C@H]3C[C@@](C)(OC)[C@@H](O)[C@H](C)O3)[C@@H](C)C(=O)O[C@H](CC)[C@@](C)(O)[C@H](O)[C@@H](C)C(=O)[C@H](C)C[C@@]2(C)O)O[C@H](C)C[C@@H]1N(C)C,12.7% (inactive)
14,CCC1OC(=O)C(C)C(OC2C[C@@](C)(OC)C(O)C(C)O2)C(C)C(O[C@@H]2OC(C)CC(N(C)C)C2O)[C@](C)(O)CC(C)C(=NOCOCCOC)C(C)C(O)[C@]1(C)O (some centres undefined),2.39% (inactive)
15,COc1ccccc1C(C(=O)NCc1ccc(F)cc1)N(C(=O)c1csnn1)C1CC1 (centres undefined),-0.44% (inactive)
16,CCN(CC)S(=O)(=O)c1ccc(OC)c(NC(=O)c2ccc(-n3cncn3)c([N+](=O)[O-])c2)c1,1.29% (inactive)
17,O=C(Cn1c(=O)oc2ccccc21)NCCc1ccccc1,-10.1% (inactive)
18,Cc1cc(C)cc(NC(=O)CSc2nccn2Cc2ccco2)c1,-0.51% (inactive)
19,OCCCCNCc1ccc(OCc2ccccc2Cl)cc1,26.2% (inactive)
20,COc1cc(CNCCc2ccccc2)ccc1OCc1ccc(Cl)nc1,26.7% (inactive)
21,COc1cc(CNCCO)cc(Cl)c1OCc1ccccc1Cl,-3.95% (inactive)
22,COc1cc(CNC2CCCC2)cc(Cl)c1OCc1ccccc1F,11.7% (inactive)
23,COc1ccccc1CCNCc1ccc(OC)c(OCc2ccccc2)c1,-4.13% (inactive)
24,COc1cc(CNCCO)cc(Br)c1OCc1ccccc1Cl,9.5% (inactive)
25,COc1cc(CNC2CCCC2)cc(Cl)c1OCc1ccc(F)cc1,7.58% (inactive)
26,OCCNCc1ccc(OCc2ccc(Cl)cc2Cl)cc1,6.74% (inactive)
27,CC1(C)CC(=O)C2=C(C1)OC(N)=C(C#N)C21C(=O)N2CCCc3cccc1c32 (centres undefined),-2.22% (inactive)

# — PubChem BioAssay AID1850 (Southern Research Specialized Biocontainment Screening …, 2009)
